Data published in PubChem BioAssay.

Molecular target: NAD(+) hydrolase SARM1 (Homo sapiens) (UniProt Q6SZW1)
Assay: blocking NAD cleavage by SARM1 SAM-TIR – cell lysate, NAD-Glo luminescence (AID 1508614);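 also: higher remaining NAD means stronger inhibition of SARM1 NADase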
Conditions: SAM-TIR HEK293T lysate NADase, at 1 µM, hits give high values;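 active = compound whose remaining NAD level is above about 45 nM (limit read from the data); inactive = the rest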

Sequence of NAD(+) hydrolase SARM1 (Homo sapiens) (Q6SZW1 whole entry, looked up): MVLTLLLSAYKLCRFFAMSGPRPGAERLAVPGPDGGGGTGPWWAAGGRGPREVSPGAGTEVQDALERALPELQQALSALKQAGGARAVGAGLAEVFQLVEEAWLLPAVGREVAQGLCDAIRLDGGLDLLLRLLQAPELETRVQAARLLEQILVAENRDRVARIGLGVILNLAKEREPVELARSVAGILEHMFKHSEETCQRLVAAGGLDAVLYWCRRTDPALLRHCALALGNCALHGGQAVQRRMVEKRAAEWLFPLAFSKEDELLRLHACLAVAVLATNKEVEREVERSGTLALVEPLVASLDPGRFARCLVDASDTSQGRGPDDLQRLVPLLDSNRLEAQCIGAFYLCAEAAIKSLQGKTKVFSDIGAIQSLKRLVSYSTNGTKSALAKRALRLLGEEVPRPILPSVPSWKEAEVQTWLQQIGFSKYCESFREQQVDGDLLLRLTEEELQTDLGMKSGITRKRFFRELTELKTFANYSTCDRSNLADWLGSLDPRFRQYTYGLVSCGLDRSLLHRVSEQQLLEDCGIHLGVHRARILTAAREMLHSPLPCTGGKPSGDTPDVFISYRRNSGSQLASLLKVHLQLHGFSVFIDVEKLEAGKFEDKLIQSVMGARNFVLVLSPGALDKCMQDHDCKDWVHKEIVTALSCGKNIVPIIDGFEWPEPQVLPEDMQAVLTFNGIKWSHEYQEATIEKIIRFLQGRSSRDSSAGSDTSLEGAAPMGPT

Remaining NAD, inactive:
CCCCNc1ccc(C(=O)OCCN(C)C)cc1 10 nM
Clc1ccc(C(c2ccccc2Cl)C(Cl)Cl)cc1 (centres undefined) 10 nM
CN1CCN2c3ccccc3Cc3ccccc3C2C1 (centres undefined) 10 nM
NCCS 10 nM
CCOC(=O)C1=C[C@]2(CC)CCCN3CCc4c(n1c1ccccc41)[C@@H]32 10 nM
CN1Cc2c(N)cccc2C(c2ccccc2)C1 (centres undefined) 17 nM
Nc1c(Br)cc(Br)cc1CNC1CCC(O)CC1 (centres undefined) 10 nM
O=C(O)CCC(=O)c1ccc(-c2ccccc2)cc1 10 nM
NCCS(=O)(=O)O 10 nM
CN(C)CCOC(=O)COc1ccc(Cl)cc1 10 nM
COc1ccnc(CS(=O)c2nc3ccc(OC(F)F)cc3[nH]2)c1OC (centres undefined) 10 nM
COc1ccccc1OCC(O)CO (centres undefined) 10 nM
Cc1ccccc1N1C(=O)c2cc(S(N)(=O)=O)c(Cl)cc2NC1C (centres undefined) 10 nM
NC(N)=Nc1nc(CSCC/C(N)=N/S(N)(=O)=O)cs1 10 nM
O=C(NC(Cc1cc(=O)[nH]c2ccccc12)C(=O)O)c1ccc(Cl)cc1 (centres undefined) 10 nM
COC(=O)N/N=C/c1c[n+]([O-])c2ccccc2[n+]1[O-] 10 nM
CC[N+](CC)(CC)CCOc1cccc(OCC[N+](CC)(CC)CC)c1OCC[N+](CC)(CC)CC 10 nM
CO[C@]12C[C@@H](COC(=O)c3cncc(Br)c3)CN(C)[C@@H]1Cc1cn(C)c3cccc2c13 10 nM
NCCCC(=O)O 10 nM
O=C1CCc2cc(OCCCCc3nnnn3C3CCCCC3)ccc2N1 10 nM
CCC1(C)CC(=O)NC1=O (centres undefined) 10 nM
CC(=O)Nc1ccc(O)cc1 10 nM
C#CCN(C)Cc1ccccc1 10 nM
NC(=O)c1ncn([C@@H]2O[C@H](CO)[C@@H](O)[C@H]2O)n1 10 nM
NC(CO)C(=O)NNCc1ccc(O)c(O)c1O (centres undefined) 10 nM
C[n+]1ccccc1/C=N/O 10 nM
O=C1C(=O)c2ccccc2C(O)=C1C1CCC(c2ccc(Cl)cc2)CC1 (centres undefined) 10 nM
CCCCC1C(=O)N(c2ccccc2)N(c2ccccc2)C1=O 10 nM
O=c1[nH]c(=O)n([C@H]2C[C@H](O)[C@@H](CO)O2)cc1F 10 nM
C[C@]12CCC(=O)C=C1C=C[C@@H]1[C@@H]2CC[C@@]2(C)[C@H]1CC[C@@]21CCC(=O)O1 10 nM
C=CC(N)CCC(=O)O (centres undefined) 10 nM
C/C=C/c1ccc(OC)cc1 10 nM
C[C@]12C=CC(=O)C=C1CC[C@H]1[C@@H]3C[C@@H](O)[C@](O)(C(=O)CO)[C@@]3(C)C[C@H](O)[C@@]12F 10 nM
c1ccc(CN(CC2=NCCN2)c2ccccc2)cc1 10 nM
CO[C@@]1(NC(=O)CSCC#N)C(=O)N2C(C(=O)O)=C(CSc3nnnn3C)CS[C@@H]21 10 nM
Cc1nnc(SCC2=C(C(=O)O)N3C(=O)[C@@H](NC(=O)Cn4cnnn4)[C@H]3SC2)s1 10 nM
CC(=O)OC(C)C[N+](C)(C)C (centres undefined) 10 nM
Cc1ccc(C(=O)c2ccc(CC(=O)O)n2C)cc1 10 nM
Cn1c(=O)c2c(ncn2C)n(C)c1=O 10 nM
